Data on six substances can be found in ChEMBL document CHEMBL1201862, “PubChem BioAssay data set” (2004).

About 2,900 (6.9%) of roughly 42,000 sequences were called active. This is one part of a sample in which actives are shown more often than they occur. Cut-off read from the data, not from the text of the source: active = GI50 up to about 1.1 µM and inactive = higher. Measured potencies and affinities stand elsewhere.

The GI50 is the concentration that inhibits growth by half. The low end stands for more potent growth inhibition, the high end for less potent growth inhibition.

This assay concerns T47D.
Turning to “[Bis(aminomethyl)tetramethylenesilane]dichloropaltinum(II), CHEMBL2146205”, the GI50 is 5 µM.
The substance “[Bis(aminomethyl)pentamethylenesilane]dichloropaltinum(II), CHEMBL2146202” came in with a GI50 of 1.34 µM.
To “[Bis(aminomethyl)tetramethylenesilane]tetrachloropaltinum(IV), CHEMBL2146189” belongs 0.184 µM.
Under “[Bis(aminomethyl)pentamethylenesilane]tetrachloropaltinum(IV), CHEMBL2146204” stands 2.18 µM; under “[Bis(aminomethyl)dimethylsilane]tetrachloroplatinum(IV), CHEMBL2146190”, 14.6 µM; under CISPLATIN, CHEMBL11359, 14 µM.
